According to PubChem BioAssay AID920 (The Scripps Research Institute Molecular Screening Center, 2007):
About 700 (0.35%) of roughly 200,000 compounds were called active. Many of the other results were omitted from the sample, so actives are more common in it than they were. A number with no mark means an inactive call.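 The calls were made as follows: active = inhibition above a set limit, the mean inhibition across all tested compounds plus 3 SD (cut at about 34% in these data); inactive = the rest.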

test: blockers of IFN-gamma driven STAT1 reporter – cell-based, HTS, luciferase reporter, primary screen (AID 920); conditions: NIH 3T3 STAT1-luciferase reporter, luminescence, at 5.5 µM, stronger effect = higher value;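 also: 0% = IFN-gamma with DMSO and 100% = IFN-gamma with 300 µM nifuroxazide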

Structure (SMILES) | inhibition
O=C(Nc1nc2ccc([N+](=O)[O-])cc2s1)c1ccc(S(=O)(=O)N2CCCc3ccccc32)cc1 | 12.3%
O=C(CC(=O)Nc1ccc(Cl)c(Cl)c1)N/N=C/c1ccc(O)cc1 | 6.41%
Cn1cc([N+](=O)[O-])c(C(=O)Nc2cnn(Cc3ccc(F)cc3)c2)n1 | 20.5%
CCOc1ccc(OCc2cccc(C(=O)N(CC)CC)c2)cc1 | 61% (active)
O=C(O)CCC(=O)Nc1nc2ccc([N+](=O)[O-])cc2s1 | -0.97%
S=C(Nc1ccc2c(c1)OCO2)N1CCCC1 | -9.5%
Cc1cc(C)nc(Nc2ncn[nH]2)n1 | -2.94%
COc1cc2c(cc1O)[C@H](Cc1ccc(Oc3cc(C[C@@H]4NCCc5cc(OC)c(O)cc54)ccc3O)cc1)NCC2 | 5.62%
Cc1ccc(C(C[N+](=O)[O-])c2c(C)cc3ccccn23)cc1 (stereo not drawn) | 10.7%
Cc1ccc(N/C(N)=N/c2nc(C(F)(F)F)cc(C(F)(F)F)n2)cc1 | -12.9%
Oc1ccc(-c2nncn2-c2ccccc2)cc1 | -0.73%
CCn1c2ccccc2c2cc(NC(=O)COC(=O)c3cc(S(=O)(=O)N4CCCCC4)ccc3Cl)ccc21 | 5.58%
CCOC(=O)C1CCN(c2ncnc3c2oc2ccc(Br)cc23)CC1 | -3.28%
COc1ccccc1CNC(=O)c1ccc(SC)cc1OC | -9.83%
CCCNC(=O)c1c(N)n(-c2ccc(S(N)(=O)=O)cc2)c2nc3ccccc3nc12 | -1.16%
CCOC(=O)N1CCN(C(=O)C2CCN(Cc3ccc(OC)cc3OC)CC2)CC1 | 5.92%
Brc1ccc(-c2csc(N/N=C/c3ccc4c(c3)OCO4)n2)cc1 | -12.1%
Cc1cccc(OCCNC(=S)NC(=O)c2cccnc2)c1 | -6.17%
C(=N\Nc1ccc2ccccc2n1)/c1ccc2c(c1)OCO2 | 68.7% (active)
O=C1c2ccccc2NC(c2ccccn2)N1NS(=O)(=O)c1ccccc1 (stereo not drawn) | -5.92%
Cc1ccc(-c2cn3cc(C)ccc3n2)cc1 | 94.3% (active)
Cc1ccc(C)c(-n2nnnc2SCC(=O)c2c(N)n(C)c(=O)n(C)c2=O)c1 | -0.37%
CC(=O)c1cc(C#N)c(N2CCCCC2)nc1C | 2.46%
O=C(CN1CCN(c2ccccn2)CC1)N1CCc2ccccc21 | -3.17%
O=C(Nc1ccc2c(c1)OCCO2)c1cnccn1 | -23.3%

Structure (SMILES) | inhibition
NS(=O)(=O)c1ccc(N2C(=O)C3C4CC(C(Br)C4Br)C3C2=O)cc1 (stereo not drawn) | 2.56%
CS(=O)(=O)N1CCC(C(=O)N2CCN(c3ccccc3)CC2)CC1 | 7.02%
O=C(CCN1CCN(c2ccccc2)CC1)NNC(=S)Nc1ccccc1 | 12.2%
Cc1cc(Cl)ccc1OCCCC(=O)NCc1ccncc1 | -1.56%
Cc1ccc(N(C(=O)Cc2cccs2)C2C=CS(=O)(=O)C2)cc1Cl (stereo not drawn) | 0.68%
Cc1cccc(C(=O)Nc2ccc3c(c2)C(=O)N(CC(C)C)C3=O)c1 | -24.8%
CCOc1cc(/C=C(/C#N)c2ccc(Cl)cc2)cc(Cl)c1OCC(=O)O | 47.4% (active)
O=C(O)c1ccc(N/N=C/c2cn(-c3ccccc3)nc2-c2cccs2)cc1 | -5.55%
CC(=O)c1c(C)[nH]c(C(=O)OCC(=O)Nc2sc3c(c2C#N)CCCC3)c1C | -6.37%
CC(=O)c1ccc(-c2nnc(CCC(=O)N(C)Cc3cnc4ccccn34)o2)s1 | 0.17%
O=C(CC(O)(C(F)(F)F)C(F)(F)F)Nc1ccc(Cl)c(Cl)c1 | 48.3% (active)
COc1ccc(CCNC(=O)COC(=O)/C=C/c2cccs2)cc1OC | 9.78%
CC(=O)c1ccc(N2CCN(CC(=O)Nc3ccccc3N3CCOCC3)CC2)cc1 | 15%
Cc1ccsc1C(=O)OCC(=O)c1cc(C)n(CC2CCCO2)c1C (stereo not drawn) | 77.5% (active)
Cn1c(-c2ccco2)nc2cc3ccccc3cc21 | 36.6% (active)
CC1CC(C)CN(C(=O)CSc2ccsc2[N+](=O)[O-])C1 (stereo not drawn) | 1.9%
COc1ccc(N2CCN(C(=O)c3ccc4c(Cl)c5c(nc4c3)CCCC5)CC2)cc1 | 1.44%
CCN(CC)C(=O)c1ccc(O)c(OC)c1 | 1.97%
Cc1nn(C)c(C)c1CN(C(=O)CCc1nnc(Cc2c[nH]c3ccccc23)o1)C(C)C | -1.77%
O=C(NCCCO)/C(=C\C=C\c1ccccc1)NC(=O)c1ccccc1Cl | 3.7%
C/C(=N/OC(=O)c1cccc(C(F)(F)F)c1)c1cnccn1 | -6.55%
CCN(C(=O)c1ccc(Br)cc1)c1ccccc1 | 12.3%
O=C(c1ccc(S(=O)(=O)c2ccccc2)cc1)N1CCCCCC1 | 14.2%
O=C(CN1C(=O)c2ccccc2S1(=O)=O)N1CCc2ccccc21 | 61.3% (active)
COc1ccc(C2CC(c3cccs3)=NN2c2ccc(F)cc2)cc1OC (stereo not drawn) | -5.19%

Structure (SMILES) | inhibition
COc1cc2c(C(=O)N3CCN(C)CC3)c(CSc3ccccc3)n(C)c2cc1Br | 10.4%
COc1cccc(-c2nc3cc(C)ccc3o2)c1 | -6.24%
C=CCN(C(=O)c1cc(C)cc(C)c1)C1(C(=O)Nc2ccccc2)CCN(C(C)C)CC1 | -4.59%
CCOC(=O)N1CCN(C(=O)CSc2nnc(-c3c[nH]c4ccccc34)n2CCOC)CC1 | 37.2% (active)
CCOC(=O)CN/C=C(\C#N)c1ccc(F)cc1 | 1.52%
Cc1cc([N+](=O)[O-])nn1Cc1ccc(F)cc1 | 6.91%
COc1cc(C)c(Cl)cc1S(=O)(=O)n1ccnc1 | 7.39%
Cc1nnc(CN(C)Cc2cn[nH]c2-c2ccc(-c3ccccc3)cc2)o1 | -18.1%
NC(N)=NCCCc1cn(CC(=O)N2CCNCC2)nn1 | 3.04%
C/C(=N/NC(=O)C1COc2ccccc2O1)c1ccco1 (stereo not drawn) | -4.92%
CCOc1ccc2c(c1)C(c1ccc(C)cc1)=NNC(c1ccc(C)cc1)=N2 | -36.9%
O=c1c2ccccc2nc2n1C1(CCCCC1)Cc1ccccc1-2 | -5.21%
Cc1nc2ccccc2c(C)c1C(=O)c1ccc(F)cc1 | 15.9%
COc1cc(/C=N/NC(=O)c2ccccc2)ccc1OS(=O)(=O)c1ccccc1 | -17.2%
Cc1cc(C(=O)Cn2cnc3cc([N+](=O)[O-])ccc3c2=O)c(C)n1CC1CCCO1 (stereo not drawn) | -2.94%
O=C(O)c1cccc(NC(=S)N/N=C/c2c[nH]c3ccccc23)c1 | 58% (active)
Cc1nc2ccc(NC(=S)N3CCC(C)CC3)cc2nc1C | -19.9%
O=C(Nc1cccc([N+](=O)[O-])c1)Nc1ccc(Cl)cn1 | -18.6%
CCCCn1c(O)c(N=NC(=O)Cn2c(C(F)(F)F)nc3ccccc32)c2ccccc21 | -1.73%
CCCOC1CCCN(Cc2cn(C)nc2-c2ccccc2F)C1 (stereo not drawn) | -4.18%
CCC1CCCCN1CCCNC(=O)c1cc2c(Cl)nc3ccccc3c2s1 (stereo not drawn) | -24.2%
Clc1cccc(-c2nc(NCC3CCCO3)c3ccccc3n2)c1 (stereo not drawn) | -0.29%
CCc1ccc(NC(=O)Nc2ccncc2)cc1 | -10.4%
CCOc1ccc(NC(=O)CSc2ncnc3c2sc2ccccc23)cc1 | 1.83%
c1c2c(cc3sc(N4CCCCC4)nc13)OCCO2 | 47.8% (active)

Structure (SMILES) | inhibition
Cn1cc([N+](=O)[O-])c(C(=O)Nc2ccc3c(c2)OCCO3)n1 | 48.8% (active)
Cc1ccc(NC(=S)N2CCN(c3ncccn3)CC2)cc1C | 0.8%
CCCCCC(=O)Nc1ccc2oc(-c3ccncc3)nc2c1 | -3.9%
O=C(c1cn(-c2ccccc2)nc1-c1cc2ccccc2oc1=O)N1CCOCC1 | 2.66%
C[C@@H]1C[C@@H]2O[C@H]2/C=C\C=C\C(=O)Cc2c(Cl)c(O)cc(O)c2C(=O)O1 | 41.3% (active)
COc1ccccc1C(=O)NNC(=O)c1ccc(NC(=O)c2ccccc2)cc1 | 3.37%
COc1ccc(C(=O)Nc2ccccc2C(=O)N/N=C/c2ccc(O)c(OC)c2)cc1 | 99.9% (active)
Fc1ccc2[nH]c3c(N4CCN(Cc5ccc6c(c5)OCO6)CC4)ncnc3c2c1 | 45.1% (active)
CCOc1cc(NC(=O)c2ccccn2)c(OCC)cc1NC(=O)c1ccc(OC)cc1 | 3.8%
Cn1c(N)c(C(=O)COC(=O)/C=C/c2ccc(OC(F)F)cc2)c(=O)n(C)c1=O | 5.58%
CCOC(=O)C1(CCOc2ccccc2)CCN(C(=O)c2cncs2)CC1 | -0.02%
CCN(/N=C/c1ccccc1)c1cc(=O)n(C)c(=O)[nH]1 | 1.47%
COc1ccc(-c2csc(Nc3ccccn3)n2)cc1 | -12.9%
COc1ccc(C2=NN(C(=O)CCC(=O)O)C(c3cccs3)C2)cc1OC (stereo not drawn) | 3.75%
COc1ccc(C(=O)Nc2ccc3c(c2)OCO3)cc1OC | -0.74%
Cc1ccc(NC(=O)CN(C)CC(=O)Nc2cccc(F)c2)cc1[N+](=O)[O-] | 34.4% (active)
COC(=O)C1=C(C)N(C(C)c2ccccc2)C(=O)/C1=C\c1ccco1 (stereo not drawn) | 6.65%
CN(C)S(=O)(=O)c1cccc(NC(=S)N/N=C/C(=O)c2ccccc2)c1 | -1.89%
Cc1cccc(NS(=O)(=O)c2ccc(C)c(C(N)=O)c2)c1 | 14%
COc1ccc(-c2noc(-c3cccc(OC)c3OC)n2)cc1OC | -49.2%
Cc1cccc(NC(=O)c2ccc3ccccc3n2)n1 | -31.6%
N/C(=N\OC(=O)Cc1ccccc1[N+](=O)[O-])c1ccc(Br)cc1 | 0.32%
COc1ccc(C(=O)/C=C/Nc2ccccn2)cc1 | 82.5% (active)
